Test results published in the supplement of paper PMC11417369.
± gives the standard deviation of the averaged measurements. Whole data set: some 25,000 sequences, median “ln(normalized median fluorescence intensity)” near 7.9, cut for the highest 2% near 11. Only a selection was taken, and the highest values are over-represented in it overall.

Test system: PfAP2-I AP2 domain 3 (GST-tagged)
Test: gcPBM binding intensity (ln(normalized median fluorescence intensity)); higher = stronger DNA binding
Method in brief: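 An Agilent 4 × 180k array carrying primer-extended double-stranded 36-bp intergenic genomic probes and negative controls received GST-tagged P. falciparum DNA-binding domains expressed in E. coli, about 25 μg on average, for 1 h. The binding buffer contained 1× PBS, 1% milk, 0.2 mg/ml BSA, 0.5% salmon testes DNA and 0.03% Triton X-100. Binding intensity is the top Masliner-normalised natural-log median intensity across replicate spots of either probe orientation, read after Alexa488 anti-GST antibody staining and a 488 nm scan.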

Sequence	gcPBM binding intensity (ln)
TTAATGCACTTTATTACACACACTAGTTCATTACCT [CACACA_site2294]	11.5 ± 0.95
GAACATTTGAAATATGCACACATGTATAAACCTACA [CACACA_site2654]	8.7 ± 0.4
TCTCCACCTCTCTTGGTGCGTTATACCCTCGAGGCT	11.3 ± 0.54
ATATATATATAATTATATAAAATATATCATATGTTA [XGTACX_negctrl_site47]	8.76 ± 0.16
TTTGCGTAGAAATGTGTGCACTGATATTTATAATAA [GTGCAC_site9526]	10.6 ± 0.035
TATTTTATATAAAGGTGTACTTATACAAAAATATAT [XGTACX_site7435]	8.14 ± 0.28
AATATTTTTTTATAAACACACATATATATAAATATA [CACACA_site3524]	7.89 ± 0.33
AAAAAAAAAAAAAGTACACACTTTTGCGTACATGTA [CACACA_site7449]	8.06 ± 0.63
TTTTGATTAAGTGAATTTTTTTATTTATATAAATAT [TGCATGCA_negctrl_site479]	7.54 ± 0.56
TCCTTTTTACTACTAGTGCATTATTTACAAGGTCCG [GTGCAC_site9441]	11.4 ± 0.68
ATATATATATAGTACGCACACATAGTTGTACATTAA [CACACA_site2787]	9.21 ± 0.13
CGATTTTTTAAGTTTGTGCACTTAAAAACTATAACA	10.9 ± 0.54
CTCATTTTGTTAATGGTGCAAAAAAAAAAAAAAAAA	11.1 ± 0.73
TTTATATTATTATATCTTATTAATTATTTATCATTT [TGCATGCA_negctrl_site73]	7.28 ± 0.58
ATATATATATATGTAGTGCATTTTATATATAATATT	9.875 ± 0.035
ATAATAAATTCTACGCGTACAAAACCATGAACATTA [XGTACX_site7505]	8.02 ± 0.38
TCTATAAAGTTCCATACATGCGCCATCATTTATATT [TGCATGCA_site195]	7.97 ± 0.79
AAAAATGTATGTATGGTGCAGTATTCATATCATTTT [GTGCAC_site9458]	10.93 ± 0.057
ATTTATTAATCATATACACACATATATTTGTATTTA [CACACA_site1336]	7.67 ± 0.49
AATATAATTATATGTGGTACAGAAATAATATAAAAT [XGTACX_site2366]	8.22 ± 0.52
AATAAATATAAAAATGCACACACACTAATAAAAAAA [CACACA_site8201]	8.67 ± 0.52
AAAGAAATAAGGTGCACACATATACAGATATATATA [CACACA_site4399]	10.3 ± 0.4
ACTAGACAAAATATAATGCACACTATTATTTTTATT [CACACA_site2726]	10.9 ± 0.65

Sequence	gcPBM binding intensity (ln)
ATAATAATATTATTTTGTACATATGTGCTTATTTAT [XGTACX_site5540]	8.375 ± 0.035
GAAATAATTCGATGTGCATGTAACGTTTCCCCAAAG [TGCATGCA_site122]	8.58 ± 0.54
ATTTATAAAATTAATGCACACATCAGCATTTATAAA [CACACA_site1025]	11.3 ± 0.79
CAATTTTACTCATAAACACACATATATATGTTATTA [CACACA_site3152]	7.66 ± 0.53
TAAGTATATATATTTACACACATTTGTTTTTTTTTA [CACACA_site3784]	7.57 ± 0.6
ATATTTATTTGTTAGTGTACATACATATATATATAT [XGTACX_site1347]	9.47 ± 0.4
AATAGCTAGCTGTGCACACAAACATATTTTCCAAAT [CACACA_site880]	9.55 ± 0.16
TATGAAAAAATATATACACACATAATAAAGGTATAT [CACACA_site3737]	7.73 ± 0.59
ATAAAAATGGATGAATATAAAAAAAAAAAAATATAT [CACACA_negctrl_site182]	7.74 ± 0.59
TATGAATGTATATGTTGTACATATAAATATTTATAT [XGTACX_site1146]	7.72 ± 0.34
GGTTAAAAAAAGCATACACACTATCCTCTTTGCTCT [CACACA_site7246]	7.9 ± 0.65
AATATATTTATATAGTGTACATTTTTTATATATGTA [XGTACX_site8142]	7.67 ± 0.18
AAAATTAAAATACGTACACACCTTATCTTTTTGGCT [CACACA_site4311]	8.21 ± 0.19
TACAACAATTTTTGCACACACCAAAACATAAAATAA [CACACA_site4964]	9.15 ± 0.22
TGCATAATTAAAAATGGTACACTGTATTTATAATAT [XGTACX_site1575]	7.95 ± 0.61
GATATACAATTTAAGTGTACTATAATAAAATATATA [XGTACX_site3013]	7.79 ± 0.071
AAATATAAGAAAAAGGTGCTTTTTTTTTTTTTTTTT [GTGCAC_site9700]	9.79
TCTTTCCTTATTAAAACACACAAATACATTATTTAA [CACACA_site2147]	7.84 ± 0.46
TAAAGGAAATAAAAAACATGCAAATATGAAATATAT [TGCATGCA_site745]	7.61 ± 1.1
AAGGATATAACATACACACACACACGGATATAAATA [CACACA_site7867]	7.91 ± 0.6
ATTATGTACAAAATGGTGCAATATTATACATATATA [GTGCAC_site9468]	11.1 ± 0.49
ATCGGTAATATTAACACACACATTTATATATATTTA [CACACA_site1084]	8.02 ± 0.41
CAATATATTATATGGGTGCAAACCACATATAAATAA	10.1 ± 0.33
